Reference: PubChem BioAssay (NCATS)
Inconclusive results are not listed. Active and inactive are the calls of the source. Unless noted, no rule for the calls is given here.

Tests used:
[1] = qHTS profiling for inhibitors of Plasmodium falciparum (HB3) proliferation (AID 743324; active = well fitted curve in the direction sought with a large enough effect; an effect the other way counts as inactive or inconclusive;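 also: 100% = DMSO vehicle wells and 0% = artemisinin-treated control wells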); conditions: Plasmodium falciparum HB3 blood-stage proliferation; at 28.7 µM (top of the series) unless noted
Summary of the method: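 SYBR Green fluorescence (485 ex/535 em) of lysed cultures, incubated overnight at room temperature in the dark, quantifies parasite DNA. Infected erythrocytes at 0.3% parasitemia and 2.5% hematocrit were exposed 72 h; values normalized to DMSO and 0.29 uM artemisinin controls.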

[2] = Immunotoxin (HA22) sensitization/mitigation study. Vehicle arm (PBS) (AID 1159510); also: potency is read from the fitted curve at half-maximal effect
[3] = Immunotoxin (SS1P) sensitization/mitigation study. Vehicle arm (DMEM) (AID 1159513); also: potency is read from the fitted curve at half-maximal effect
[4] = qHTS profiling of the MIPE4 collection as inhibitors of Plasmodium falciparum (DD2) proliferation (AID 743345); conditions: P. falciparum Dd2 in erythrocytes, SYBR Green DNA, 72 h; at 28.5 µM (top of the series) unless noted
Summary of the method: (§1)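 Parasite DNA was quantified by SYBR Green I fluorescence (ex 485, em 535 nm) after overnight lysis in saponin/Triton buffer at room temperature. Cultures at 0.3% parasitemia and 2.5% hematocrit were first exposed to compound for 72 h at 37 C; signals were normalised to artemisinin (0.29 uM) and vehicle wells.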

[5] = qHTS profiling of the MIPE4 collection as inhibitors of Plasmodium falciparum (3D7) proliferation (AID 743344);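 also: scaled between DMSO vehicle wells and 0.29 µM artemisinin as full inhibition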; conditions: P. falciparum 3D7 in erythrocytes, SYBR Green DNA fluorescence, 72 h; at 28.5 µM (top of the series)
Summary of the method: as §1

[6] = qHTS profiling of the MIPE4 collection as inhibitors of Plasmodium falciparum (DD2) proliferation (Rep 2) (AID 743346); conditions: P. falciparum Dd2 in erythrocytes, SYBR Green DNA, 72 h; at 28.5 µM (top of the series)
Summary of the method: as §1

[7] = qHTS profiling of the MIPE4 collection as inhibitors of Plasmodium falciparum (HB3) proliferation (AID 743347);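 also: plate controls were DMSO vehicle wells for no effect and artemisinin wells for full effect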; conditions: P. falciparum HB3 in erythrocytes, SYBR Green DNA, 72 h; at 28.5 µM (top of the series)
Summary of the method: as §1

[8] = High-throughput drug toxicity screening in the BPDCN cell line Cal-1 (AID 1224825); conditions: Cal-1 BPDCN cell viability, qHTS; at 45.8 µM (top of the series)
Summary of the method: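 Percent activity derived from CellTiter-Glo luminescence, scaling DMSO to 100% and 9.2 uM final bortezomib to 0%. BPDCN Cal-1 cells (500/well, RPMI plus 10% FBS) incubated with compounds 48 hours at 37C before reading.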

[9] = qHTS assay for measurement of the activity of small molecule inhibitors on Zika virus induced Caspase-3 activity in human iPSC derived neural progenitor cells (hNPCs) (AID 1224857; active = well fitted curve in the direction sought with a large enough effect; an effect the other way counts as inactive or inconclusive; also: % of control where 0% means no effect; nearly all actives have a fitted effect of over 65% in size)
Summary of the method: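 Values are percent inhibition of virus-induced caspase-3/7 signal, scaled between uninfected cells and ZIKV-infected cells. Infection used 2 FFU/cell for 6 h after 1 h compound exposure.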

[10] = qHTS assay for measurement of the activity of small molecule inhibitors on Zika virus induced Caspase-3 activity in human astrocytoma cells (AID 1224859; active = well fitted curve in the direction sought with a large enough effect; an effect the other way counts as inactive or inconclusive;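 also: plate controls were ZIKV-infected untreated cells for no effect and uninfected cells for full effect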)
Summary of the method: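 Compound added 1 h pre-infection; ZIKV 2 FFU/cell on SNB-19 cells, 6 h, 37 C/5% CO2. Caspase-Glo 3/7 luminescence; values as % inhibition of ZIKV-induced caspase activity.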

[11] = qHTS Screen of the MIPE 4.0 Collection Against Ewings Sarcoma (RDES) (AID 1259252; active = well fitted curve in the direction sought with a large enough effect; an effect the other way counts as inactive or inconclusive; also: nearly all actives have a fitted effect of over 35% in size; also: potency is read from the fitted curve at half-maximal effect)
Summary of the method: (§2)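 CellTiter-Glo luminescence after 48 h compound exposure (titration) gave viability; percent activity used DMSO-treated cells as no inhibition and medium-only wells as full inhibition. Cells grown in RPMI/5% FBS, dosed 4 h post-seeding.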

[12] = qHTS Screen of the MIPE 4.0 Collection Against Ewings Sarcoma (TC71) (AID 1259253; active = well fitted curve in the direction sought with a large enough effect; an effect the other way counts as inactive or inconclusive; also: nearly all actives have a fitted effect of over 40% in size; also: potency is read from the fitted curve at half-maximal effect)
Summary of the method: as §2

[13] = High-throughput drug toxicity screening in the BPDCN cell line Gen2.2 (AID 1224824); conditions: Gen2.2 BPDCN cells; at 45.8 µM (top of the series);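 also: cells exposed to compounds for 48 h before reading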
Summary of the method: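 Seed 500 exponentially growing Gen2.2 cells/well; add compounds by pin tool; incubate 48 h, 37 °C, 5% CO2; add CellTiter-Glo, 15 min RT; read luminescence. % activity vs DMSO (100%) and bortezomib (0%).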

CC(C)[C@]12O[C@H]1[C@@H]1O[C@]13[C@]1(O[C@H]1C[C@H]1C4=C(CC[C@@]13C)C(=O)OC4)[C@@H]2O
remaining proliferation (% of control), lower = more inhibition [1]: 95.4%
Potency [2]: 0.0042 µM (active)
Potency [3]: 0.0074 µM (active)

Cn1cncc1[C@@](N)(c1ccc(Cl)cc1)c1ccc2c(c1)c(-c1cccc(Cl)c1)cc(=O)n2C
parasite growth remaining, % of DMSO control (lower = more inhibition) [4]: 33.3%
Potency [2]: 11.8 µM (active)
Potency [3]: 20.9 µM (active)

O=C(Nc1cc(Cl)cc2c1[nH]c1cnccc12)c1cccnc1
Potency [3]: 13.2 µM (active)

NC(=O)c1ccc(N(C(N)=O)c2c(F)cccc2F)nc1-c1ccc(F)cc1F
Potency [3]: inactive

Cc1c(C(=O)Nc2cccc(C(F)(F)F)c2)cc(-c2ccccc2)n1CCCN1CCOCC1
remaining proliferation (% of control), lower = more inhibition [1]: 9.01%
parasite growth, % of DMSO control [5]: 19.9%
parasite growth remaining, % of DMSO control (lower = more inhibition) [4]: 69.6%
parasite growth, % of control (lower = inhibition) [6]: 16.5%
growth, % of control [7]: 10.9%
Potency [3]: 23.5 µM (active)
viability (% of control) [8]: 37.9%
Potency [9]: inactive
Potency [10]: inactive
Potency [11]: 13.2 µM (active)
Potency [12]: 6.62 µM (active)

Cc1cc(-c2nnc3n2CCCCC3)c(C)n1-c1ccc(F)cc1
Potency [3]: 0.332 µM (active)

CC(=O)NCCC(=O)N[C@@H](CCC(N)=O)C(=O)N[C@@H](CO)C(=O)N[C@@H](CCC(N)=O)C(=O)N[C@@H](CCC(N)=O)C(=O)N[C@H](C(=O)N[C@@H](Cc1ccccc1)C(=O)N[C@]1(C)CCCCCCC=CCCC[C@@](C)(C(=O)N[C@@H](CCC(N)=O)C(=O)N[C@@H](CC(N)=O)C(N)=O)NC(=O)[C@H](CC(C)C)NC(=O)[C@H](CC(C)C)NC(=O)[C@@H](CCCNC(=N)N)NC(=O)[C@H](Cc2c[nH]c3ccccc23)NC(=O)[C@H](CC(C)C)NC(=O)[C@H](CC(N)=O)NC1=O)[C@H](C)O
Potency [3]: inactive

CC[C@H](CO)Nc1nc(NCc2ccccc2)c2ncn(C(C)C)c2n1
parasite growth remaining, % of DMSO control (lower = more inhibition) [4]: 67.6%
parasite growth, % of control (lower = inhibition) [6]: 48%
growth, % of control [7]: 47.3%
Potency [2]: 20.9 µM (active)
Potency [3]: 23.5 µM (active)

C1=CCOCc2cc(ccc2OCCN2CCCC2)Nc2nccc(n2)-c2cccc(c2)OCC1
remaining proliferation (% of control), lower = more inhibition [1]: 115%
Potency [2]: 3.72 µM (active)
Potency [3]: 2.64 µM (active)

N#Cc1c(O)c2c(-c3ccc(-c4ccccc4O)cc3)csc2[nH]c1=O
Potency [3]: inactive

NC(=O)c1ccc(I)c([N+](=O)[O-])c1
Potency [3]: inactive

CC(C)=CCCC(C)=CCCC(C)=CCSc1ccccc1C(=O)O
Potency [3]: inactive

COc1ccc(-c2c(-c3ccc(O)cc3O)n[nH]c2C)cc1
Potency [3]: 16.6 µM (active)

Cc1cccc(-c2[nH]ncc2-c2ccc3ncccc3n2)n1
Potency [3]: inactive

Cc1cnc(Nc2ccc(OCCN3CCCC3)cc2)nc1Nc1cccc(S(=O)(=O)NC(C)(C)C)c1
Potency [3]: inactive

Cc1nc(-c2ccc(-c3ccc(C(=O)N4CCc5cc6c(cc54)C4(CCN(C)CC4)CO6)cc3)c(C)c2)no1
remaining proliferation (% of control), lower = more inhibition [1]: 17.2%
parasite growth, % of DMSO control [5]: 76%
parasite growth remaining, % of DMSO control (lower = more inhibition) [4]: 101%
parasite growth, % of control (lower = inhibition) [6]: 77.5%
growth, % of control [7]: 43.5%
Potency [2]: 23.5 µM (active)
Potency [3]: 26.4 µM (active)
cell viability, % of control (lower = more cytotoxic) [13]: 163%
viability (% of control) [8]: 126%
Potency [9]: inactive
Potency [10]: inactive
Potency [11]: inactive
Potency [12]: inactive

COc1cc(N2CCC(N3CCN(C)CC3)CC2)ccc1Nc1ncc(Cl)c(Nc2ccccc2S(=O)(=O)C(C)C)n1
Potency [3]: 5.26 µM (active)

Cc1cc2c(cc1C1(c3ccc(C(=O)O)cn3)CC1)C(C)(C)CCC2(C)C
Potency [3]: inactive

Clc1ccc(-c2nc3sccn3c2C=NOCc2ccc(Cl)c(Cl)c2)cc1
Potency [3]: inactive

COc1cc(Nc2ncc3c(n2)-c2ccc(Cl)cc2C(c2c(F)cccc2OC)=NC3)ccc1C(=O)O
Potency [3]: inactive

CCOc1ccc(Cc2cc([C@@H]3O[C@H](CO)[C@@H](O)[C@H](O)[C@@H]3O)ccc2Cl)cc1
Potency [3]: inactive

COc1cc2c(cc1OC)[C@@H]1C(=O)c3ccc4c(c3O[C@@H]1CO2)C=CC(C)(C)O4
Potency [3]: 4.18 µM (active)

CCN(CC)C(=O)c1ccc(C2=CC3(CCNCC3)Oc3cccc(O)c32)cc1
parasite growth, % of DMSO control [5]: 21.1%
parasite growth remaining, % of DMSO control (lower = more inhibition) [4]: 42.1%
parasite growth, % of control (lower = inhibition) [6]: 14.4%
growth, % of control [7]: 38.8%
cell viability, % of control (lower = more cytotoxic) [13]: 122%
viability (% of control) [8]: 79%
Potency [9]: inactive
Potency [10]: inactive
Potency [11]: inactive
Potency [12]: inactive

CCNC(=O)CC1N=C(c2ccc(Cl)cc2)c2cc(OC)ccc2-n2c(C)nnc21 (centres undefined)
parasite growth, % of DMSO control [5]: 26.1%
parasite growth remaining, % of DMSO control (lower = more inhibition) [4]: 93.8%
parasite growth, % of control (lower = inhibition) [6]: 70.5%
growth, % of control [7]: 42.1%
viability (% of control) [8]: 11.7%
Potency [9]: inactive
Potency [10]: inactive
Potency [11]: 13.2 µM (active)
Potency [12]: 16.6 µM (active)

CC=C(C)C(=O)O[C@H]1C(C)=C2[C@@H]3OC(=O)[C@@](C)(O)[C@@]3(O)[C@@H](OC(=O)CCC)C[C@](C)(OC(C)=O)[C@@H]2[C@@H]1OC(=O)CCCCCCC
parasite growth, % of DMSO control [5]: 15.2%
parasite growth remaining, % of DMSO control (lower = more inhibition) [4]: 8.2%
parasite growth, % of control (lower = inhibition) [6]: 16.2%
growth, % of control [7]: 8.71%
cell viability, % of control (lower = more cytotoxic) [13]: 12.1%
viability (% of control) [8]: 2.54%
Potency [9]: inactive
Potency [10]: inactive
Potency [11]: 0.148 µM (active)
Potency [12]: 0.0526 µM (active)

O=C(Oc1ccc([N+](=O)[O-])cc1)N1CCN(Cc2cccc(Oc3ccccc3)c2)CC1
parasite growth, % of DMSO control [5]: 95.8%
parasite growth remaining, % of DMSO control (lower = more inhibition) [4]: 92.5%
parasite growth, % of control (lower = inhibition) [6]: 181%
growth, % of control [7]: 96.4%
cell viability, % of control (lower = more cytotoxic) [13]: 151%
viability (% of control) [8]: 54.4%
Potency [9]: inactive
Potency [10]: inactive
Potency [11]: inactive

CC[C@@H]1[C@@H](C)O[C@@](O)([C@@H](C)[C@H](O)[C@H](C)[C@H]2OC(=O)C=CC=C[C@@H](C)[C@@H]([C@@H](C)[C@@H](O)[C@H](C)[C@@]3(O)C[C@H](O[C@H]4C[C@H](O)[C@H](O)[C@H](C)O4)[C@H](CC)[C@@H](C)O3)OC(=O)C=CC=C[C@@H]2C)C[C@H]1O[C@H]1C[C@H](O)[C@H](O)[C@H](C)O1
parasite growth, % of DMSO control [5]: 49.6%
parasite growth remaining, % of DMSO control (lower = more inhibition) [4]: 6.07%
parasite growth, % of control (lower = inhibition) [6]: 25.8%
growth, % of control [7]: 47.6%
viability (% of control) [8]: 3.46%
Potency [9]: inactive
Potency [10]: inactive
Potency [11]: 0.662 µM (active)
Potency [12]: 0.59 µM (active)

COC1=CC(C)=C[C@@H](C)[C@@H](O)[C@@H](C)CC(C)=CC=C[C@H](OC)[C@H]([C@@H](C)[C@@H](O)[C@H](C)[C@@]2(O)C[C@@H](O)[C@H](C)[C@@H](C(C)C)O2)OC1=O
parasite growth, % of DMSO control [5]: 6.56%
parasite growth remaining, % of DMSO control (lower = more inhibition) [4]: 6.47%
parasite growth, % of control (lower = inhibition) [6]: 13.8%
growth, % of control [7]: 8.98%
cell viability, % of control (lower = more cytotoxic) [13]: 67.2%
viability (% of control) [8]: 18.4%
Potency [9]: inactive
Potency [10]: inactive
Potency [11]: 0.0059 µM (active)

CCNC(=O)C[C@@H]1N=C(c2ccc(Cl)cc2)c2cc(OC)ccc2-n2c(C)nnc21
parasite growth, % of DMSO control [5]: 76.4%
parasite growth remaining, % of DMSO control (lower = more inhibition) [4]: 106%
parasite growth, % of control (lower = inhibition) [6]: 99.1%
growth, % of control [7]: 94.6%
viability (% of control) [8]: 7.23%
Potency [9]: inactive
Potency [10]: inactive
Potency [11]: 3.32 µM (active)
Potency [12]: 2.96 µM (active)
